Bioassay records as filed in PubChem BioAssay.
Rows were chosen to be rich in hits. Some 6.2% of all compounds tested hit in one or more screens of this group.
S2 tox – reduces viability in counter-screen for ATXN expression inhibitors; S2 cells (HEK-293 line with an ATXN2-luciferase reporter) viability, CellTiter-Fluor protease fluorescence, 24 h; Potency, µM (top dose mostly 56.7 µM), actives largely listed as cytotoxic; 400,000 compounds, 0.49% hits; note: nearly all actives have a fitted effect of over 40% in size
ATXN2 expr inh – reduces ATXN2 reporter expression in HEK-293 cells. HEK-293 ATXN2-luciferase reporter, luminescence, 24 h. Potency, µM (titrated, usually from 57 µM), most hits filed as inhibitors. 360,000 compounds, 0.72% hits. AID 1745845; note: nearly all actives have a fitted effect of over 55% in size
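qHTS (up to 57 uM final) was run with 24 h compound exposure of reporter cells at 37 °C. Each well was multiplexed: SteadyGlo luminescence measured ATXN2-luciferase expression after a fluorogenic Gly-Phe-AFC viability readout (25 uM final).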
HT1080 IDH1KD tx – HT-1080 IDH1 knockdown cell toxicity (counter line) | HT-1080 IDH1 knockdown viability, ATP luminescence, 48 h | Potency, µM (series often up to 46.1 µM), hits mostly cytotoxic | 360,000 compounds, 2% hits
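CellTiter-Glo luminescence after 48 h compound exposure at 37 degrees C of IDH1-knockdown HT-1080 cells in 5% FBS RPMI. %Activity scaled between DMSO wells and cell-free media wells, with curves fitted and assigned curve classes.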
HT1080-NT tox – kills 2HG-producing HT-1080-NT fibrosarcoma cells. HT-1080-NT fibrosarcoma viability, CellTiter-Glo ATP luminescence, 48 h. Potency, µM (top dose mostly 46.1 µM), most hits filed as cytotoxic. 360,000 compounds, 1.6% hits. AID 686970;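 note: NT is the 2HG producing partner of a matched IDH1 knockdown line; nearly all actives have a fitted effect of over 55% in size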
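Viability of the 2HG-overproducing fibrosarcoma line after 48 hours of compound exposure at 37 degrees C was determined by luminescence with CellTiter-Glo, and concentration-effect curves were then fitted and categorized.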
KB-V1 MDR tox – KB-V1 MDR subline cytotoxicity; 400,000 compounds, 3.4% hits; KB-V1 MDR cells viability, CellTiter-Glo, 72 h; AID 1347076; Potency, µM (doses to about 46.1 µM), usual class: cytotoxic; note: nearly all actives have a fitted effect of over 60% in size
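In this primary screen, KB-V1 cells overexpressing P-gp are incubated with library compounds (lowest to highest concentration) for 72 h at 37 degrees C before a luminescent ATP viability read.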
KB-3-1 tox – kills parental KB-3-1 adenocarcinoma cells; KB-3-1 viability, CellTiter-Glo ATP luminescence, 72 h; Potency, µM (doses to about 46.1 µM), usual class: cytotoxic; 400,000 compounds, 1.4% hits; AID 1347075; note: nearly all actives have a fitted effect of over 60% in size
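Parental KB-3-1 adenocarcinoma cells in phenol-red-free DMEM with 10% FBS were pin-treated with compounds at several concentrations, incubated 72 h at 37 °C, and viability read by CellTiter-Glo luminescence; concentration-effect curves were fitted after normalization.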
Numbers stand for hits; – = inactive; ? = inconclusive; · = no result shown; ! = not active in a repeat. Calls come from the whole dose curve; as a rule, active = well fitted curve in the direction sought with a large enough effect; inconclusive = small, poorly fitted or top-dose-only effect, or another doubt; inactive = no such curve, though single readings can be large; an effect the other way counts as inactive or inconclusive.

SMILES	S2 tox	ATXN2 expr inh	HT1080 IDH1KD tx	HT1080-NT tox	KB-V1 MDR tox	KB-3-1 tox
N=c1sccn1CC(=O)Nc1cc(Cl)ccc1Oc1ccccc1	?	?	?	16µM	?	–
CN1C(=O)C(O)(CC(=O)c2ccccc2O)c2cc(Br)ccc21 (centres undefined)	?	–	–	16µM	?	?
O=C(C1CCCCC1)N1CCOc2ccc(CN3CCN(Cc4ccccn4)CC3)cc2C1	–	·	·	·	·	·
O=C(NCc1cccc(C(F)(F)F)c1)C1CC(c2ccccc2C(F)(F)F)=NO1 (centres undefined)	?	–	26µM	?	?	?
CCOc1ccc(S(=O)(=O)NCCC(=O)N2CCN(c3ncccn3)CC2)cc1	–	–	–	–	18.4µM	–
O=C(NCC1CCC2(CCN(Cc3cccc4ncccc34)CC2)O1)c1ccccc1 (centres undefined)	–	·	·	·	·	·
O=C(COc1ccccc1Cl)NCC(c1cccs1)N1CCOCC1 (centres undefined)	–	–	–	–	–	–
N#CCCN(Cc1cccnc1)CN1C(=O)c2ccccc2C1=O	–	·	–	–	–	–
COc1ccccc1C(=O)Nc1ccc2c(c1)CN(Cc1cnc(C)s1)CC2	–	–	–	–	?	–
COc1ccc(CNC(=O)c2ccc3c(c2)N(Cc2ccccc2F)C(=O)c2ccccc2S3=O)cc1 (centres undefined)	–	–	·	·	–	–
CCOC(=O)c1c(NC(=O)CN2CCOCC2)sc2c1CC(C)(C)OC2	–	–	–	–	–	–
COc1ccc(OC)c(Nc2ncnc3sccc23)c1	–	·	–	–	–	–
CS(=O)(=O)Nc1ccc(OCc2ccccc2)cc1	–	–	–	–	–	–
COc1ccc(NC(=O)CSc2nc3c(oc4ccccc43)c(=O)n2-c2ccccc2)cc1OC	18µM	–	·	·	–	–
Cc1cc(NS(=O)(=O)c2ccc(NC(=S)NC(=O)c3ccccc3)cc2)no1	–	–	–	–	–	–
CCS(=O)(=O)c1nc(S(=O)(=O)c2ccc(C)cc2)c(NCCCOC)s1	–	–	·	·	–	–
O=C(CSc1ccccc1)Nc1ccc(-c2nc3ccccc3[nH]2)cc1	–	–	?	13µM	?	21µM
COCCn1c(SCC(=O)NCc2ccccc2)nc2ccccc21	–	–	–	–	–	–
O=C(CSc1ncccc1-c1nc2ccccc2[nH]1)N1CCCCC1	–	–	–	–	5.2µM	–
CCOC(=O)CCS(=O)(=O)c1nc(-c2ccccc2)cc(C(F)(F)F)n1	·	?	5.17µM	?	–	?
COC(=O)CCS(=O)(=O)c1nc(-c2ccccc2)cc(C(F)(F)F)n1	·	?	3.55µM	7.08µM	?	–
CCC(C)(C)NC(=O)C(c1ccccc1)N(Cc1cccnc1)C(=O)c1csnn1 (centres undefined)	?	–	–	–	13µM	–
CC(C)C[C@H]1CN([C@@H](Cc2ccccc2)CN2CCC[C@@H]2CN2C(=O)C(=O)NC[C@@H]2Cc2ccccc2)C(=O)C(=O)N1CC1CCCCC1	20µM	?	16.4µM	?	–	?
Cc1ccc(C(=O)NCC#N)cc1	–	·	–	–	–	–
Cc1ncsc1C(=O)NCc1ccc(N2CCCC2=O)cc1	–	–	–	–	16µM	–
SMILES	S2 tox	ATXN2 expr inh	HT1080 IDH1KD tx	HT1080-NT tox	KB-V1 MDR tox	KB-3-1 tox
CC(=O)c1cccc(S(=O)(=O)N2CCn3cccc3C2C)c1 (centres undefined)	?	·	–	–	–	–
COc1ccc(NC2=C(NCCO)C(=O)c3ccccc3C2=O)cc1	–	–	8.2µM	13µM	20.6µM	?
COc1cc(C)ccc1S(=O)(=O)N1CCN(C23CC4CC(CC(C4)C2)C3)CC1	–	?	–	–	13µM	–
O=C(c1cccc(S(=O)(=O)N2CCc3ccccc32)c1)N1CCN(c2ccccn2)CC1	?	–	9.2µM	?	?	6.5µM
Cc1cc(C)n(CCc2nc(-c3cc4ccccc4o3)cs2)n1	–	–	–	–	16µM	–
Cc1c(C(=O)OCc2ccccc2)[nH]c2c1C(=O)CC(c1ccco1)C2 (centres undefined)	?	–	1.3µM	?	?	0.58µM
Cc1ccnc(NC(=S)N2CCN(c3ccc(N)cc3)CC2)c1	·	·	·	·	–	–
CCOC(=O)c1ccccc1NC(=O)CN1CCC(n2nnc3cc(F)ccc32)CC1	–	–	–	–	–	–
O=C1c2ccccc2C(=O)N1CCc1csc(-c2ccccc2)n1	–	–	–	–	16µM	?
COc1ccc(CCNCc2ccc(OCc3ccccc3)cc2)cc1	–	–	18µM	?	–	–
CN(C)S(=O)(=O)c1ccc(NC(=O)C2CCCN(C(=O)c3ccc(Cl)cc3)C2)cc1 (centres undefined)	–	–	–	–	–	–
COC(=O)c1cccnc1-n1c(=O)c2cccnc2n(Cc2ccc(Cl)cc2)c1=O	–	–	–	–	23µM	?
O=C(C1CN(C(=O)c2cc3cc(Cl)ccc3o2)c2ccccc2O1)N1CCCCC1 (centres undefined)	–	–	–	–	21µM	?
COc1ccccc1N1CCN(C(=O)NCc2ccc(Cl)cc2)CC1	–	–	–	–	–	–
COc1ccc(CN2CCC2(C)C(=O)Nc2cccc(NS(C)(=O)=O)c2)c2ccccc12 (centres undefined)	–	?	?	?	2.91µM	?
COc1ccc(C(=O)N/N=C/c2ccc(N(C)c3ccccc3)cc2)cc1	–	26.7µM	–	–	–	–
COc1ccc(C2CC(=O)C3=C(C2)Nc2ncnn2C3c2ccccc2C)cc1 (centres undefined)	–	–	–	–	16µM	–
COc1ccc2[nH]c(=O)c(CN(CC3CCCO3)C(=S)Nc3ccccc3)cc2c1 (centres undefined)	–	·	–	–	–	–
CC1(Oc2ccc3ccccc3c2)CCN(Cc2cccn2-c2nccs2)C1 (centres undefined)	?	–	14.6µM	20.6µM	–	–
COc1cccc(-c2cc(C(=O)Nc3cccnc3)c3ccccc3n2)c1	?	–	–	–	?	–
CCN(CC)S(=O)(=O)c1ccc(OC)c(NC(=O)c2cc([N+](=O)[O-])ccc2Cl)c1	–	–	–	–	–	18µM
O=C(NNC(=O)c1cccc(Cl)c1)NNC(=O)c1cccc(Cl)c1	–	–	?	–	–	–
CC(=O)c1c(C)[nH]c(C(=O)CSc2nnc(-c3ccccc3)n2Cc2ccc3c(c2)OCO3)c1C	–	?	23.1µM	?	?	–
CCN(C(=O)COc1cc(=O)n(CC)c2ccccc12)c1cccc(Cl)c1	?	–	–	–	2.1µM	?
CN(C)c1ccc(/C=C/N2C=CCc3c2ccc2ccccc32)cc1	·	·	·	·	?	0.58µM
CCCc1nc2cc(C)c(Br)c(C)n2c1CC1CCCCC1	–	–	?	?	–	16µM
COc1ccccc1CN1CCOc2ccc(CN3CCC(Oc4cccnc4)CC3)cc2C1	–	·	·	·	·	·
